# Laboratory results as given in PubChem BioAssay (EPA / NIEHS).
# Calls of active or inactive are those of the source. The calls were made as follows: active = hit-call score of the fitted dose curve at least 0.9, where 1 is the maximum; inactive = score below 0.9.
# Key:
# [1] = read-out: Macrophage colony-stimulating factor (MCSF), CSF1 (gene 1435); experiment: BSK_hDFCGF_MCSF: BioMAP Diversity Plus: hDFCGF Assay for Macrophage colony-stimulating factor (MCSF) Biomarker Activity (AID 2283060); details: primary human foreskin fibroblasts; actives raise or lower the signal
# How it was run: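 M-CSF levels read by ELISA at 24 h post-dosing in human skin fibroblasts. Parallel cultures stained with SRB assessed cytotoxicity at the same time point; response fitted in both directions against the DMSO baseline.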
# [2] = BSK_hDFCGF_SRB: Viability Assessment in the BioMAP Diversity Plus: hDFCGF Assay (AID 2283061); details: primary human foreskin fibroblasts;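 also: cells exposed to compound for 24 h before the read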
# How it was run: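 Viability was read as total protein: after 10% TCA fixation, wells were stained with 0.1% sulforhodamine B and read at 560 nm. Primary human foreskin fibroblasts were dosed for 24 h, with bidirectional fitting versus DMSO.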
# [3] = read-out: TIMP metallopeptidase inhibitor 1 (TIMP1), TIMP1 (gene 7076); experiment: BSK_hDFCGF_TIMP1: BioMAP Diversity Plus: hDFCGF Assay for TIMP metallopeptidase inhibitor 1 (TIMP1) Biomarker Activity (AID 2283062); details: primary human foreskin fibroblasts; actives raise or lower the signal
# How it was run: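 TIMP-1 measured by ELISA 24 h after chemical dosing of primary human skin fibroblasts, with gain or loss fitted relative to DMSO. Parallel SRB staining (560 nm) monitored overt cytotoxicity.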
# [4] = read-out: Monokine induced gamma interferon (MIG), CXCL9 (gene 4283); experiment: BSK_hDFCGF_MIG: BioMAP Diversity Plus: hDFCGF Assay for Monokine induced gamma interferon (MIG) Biomarker Activity (AID 2283063); details: primary human foreskin fibroblasts; actives raise or lower the signal
# How it was run: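 Human primary foreskin fibroblasts in the hDFCGF system, exposed to test chemical for 24 h; MIG measured by ELISA. Bidirectional curve fitting against DMSO negative control as activity baseline.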
# [5] = read-out: Matrix Metallopeptidase 1 (MMP1), MMP1 (gene 4312); experiment: BSK_hDFCGF_MMP1: BioMAP Diversity Plus: hDFCGF Assay for Matrix Metallopeptidase 1 (MMP1) Biomarker Activity (AID 2283064); details: primary human foreskin fibroblasts; actives raise or lower the signal
# How it was run: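 hDFCGF primary fibroblasts (human foreskin); chemical added; 24 h; MMP1 by ELISA; bidirectional fit vs DMSO.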
# [6] = read-out: Vascular cell adhesion molecule 1 (VCAM1), VCAM1 (gene 7412); experiment: BSK_hDFCGF_VCAM1: BioMAP Diversity Plus: hDFCGF Assay for Vascular cell adhesion molecule 1 (VCAM1) Biomarker Activity (AID 2283065); details: primary human foreskin fibroblasts; actives raise or lower the signal;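 as to AC50: VCAM-1 protein level quantified by ELISA after 24 h chemical exposure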
# How it was run: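 ELISA readout of VCAM-1 on human dermal fibroblast primary cultures, 24 h after chemical exposure. Gain or loss of signal fitted in both directions against DMSO baseline.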
# [7] = read-out: Plasminogen activator inhibitor-1 (PAI1), SERPINE1 (gene 5054); experiment: BSK_hDFCGF_PAI1: BioMAP Diversity Plus: hDFCGF Assay for Plasminogen activator inhibitor-1 (PAI1) Biomarker Activity (AID 2283066); details: primary human foreskin fibroblasts; actives raise or lower the signal
# How it was run: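 Human foreskin fibroblast primary cells, 24 h chemical exposure; PAI-1 measured by ELISA. Bidirectional fitting relative to DMSO; parallel cultures stained with SRB for total protein to flag overt cytotoxicity.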
# [8] = read-out: Intercellular Adhesion Molecule 1 (ICAM1), ICAM1 (gene 3383); experiment: BSK_KF3CT_ICAM1: BioMAP Diversity Plus: KF3CT Assay for Intercellular Adhesion Molecule 1 (ICAM1) Biomarker Activity (AID 2283067); details: primary human keratinocytes with fibroblasts; actives raise or lower the signal
# How it was run: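 Cell-surface ICAM-1 was measured by ELISA 24 h after dosing primary human skin keratinocytes co-cultured with fibroblasts. Parallel SRB staining tracked overt cytotoxicity. Gain or loss of signal was fitted relative to DMSO.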
# [9] = read-out: Interferon-gamma inducible Protein 10 (IP10), CXCL10 (gene 3627); experiment: BSK_KF3CT_IP10: BioMAP Diversity Plus: KF3CT Assay for Interferon-gamma inducible Protein 10 (IP10) Biomarker Activity (AID 2283068); details: primary human keratinocytes with fibroblasts; actives raise or lower the signal
# How it was run: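 Signal is secreted/surface IP-10 by ELISA in a human primary skin co-culture of keratinocytes and foreskin fibroblasts, taken 24 h post-dosing; DMSO served as negative control.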
# [10] = BSK_KF3CT_SRB: Viability Assessment in the BioMAP Diversity Plus: KF3CT Assay (AID 2283069); details: primary human keratinocytes with fibroblasts;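 also: total protein by sulforhodamine B staining as a cytotoxicity measure; read 24 h after compound addition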
# How it was run: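 Keratinocytes co-cultured with foreskin fibroblasts (human primary); chemical added, 24 h; fix 10% TCA, stain 0.1% SRB, A560. Bidirectional fit vs DMSO.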
# [11] = read-out: Interleukin-1 alpha (IL1a), IL1A (gene 3552); experiment: BSK_KF3CT_IL1a: BioMAP Diversity Plus: KF3CT Assay for Interleukin-1 alpha (IL1a) Biomarker Activity (AID 2283070); details: primary human keratinocytes with fibroblasts; actives raise or lower the signal
# How it was run: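 Chemicals were dosed onto co-cultured human keratinocytes and foreskin fibroblasts, IL-1a was quantified by ELISA at 24 h, and activity was fitted in both directions relative to DMSO controls.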
# [12] = read-out: TIMP metallopeptidase inhibitor 2 (TIMP2), TIMP2 (gene 7077); experiment: BSK_KF3CT_TIMP2: BioMAP Diversity Plus: KF3CT Assay for TIMP metallopeptidase inhibitor 2 (TIMP2) Biomarker Activity (AID 2283071); details: primary human keratinocytes with fibroblasts; actives raise or lower the signal
# How it was run: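 Co-culture of human primary keratinocytes and foreskin fibroblasts, measured 24 h after chemical dosing. TIMP-2 quantified by ELISA and fitted in both directions relative to DMSO. Cytotoxicity checked in parallel cultures by SRB total-protein staining.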
# [13] = read-out: Transforming growth factor beta 1 (TGFb1), TGFB1 (gene 7040); experiment: BSK_KF3CT_TGFb1: BioMAP Diversity Plus: KF3CT Assay for Transforming growth factor beta 1 (TGFb1) Biomarker Activity (AID 2283072); details: primary human keratinocytes with fibroblasts; actives raise or lower the signal
# How it was run: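 Human keratinocyte/foreskin fibroblast co-culture; TGF-b1 measured by ELISA 24 h after dosing, fitted bidirectionally versus DMSO. Cytotoxicity checked in parallel cultures by total protein (SRB staining, 560 nm).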
# [14] = read-out: C-C motif chemokine 2 (Homo sapiens) (UniProt P13500); experiment: BSK_KF3CT_MCP1: BioMAP Diversity Plus: KF3CT Assay for Monocyte Chemoattractant Protein 1 (MCP1/CCL2) Biomarker Activity (AID 2283073); details: primary human keratinocytes with fibroblasts; actives raise or lower the signal
# How it was run: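 ELISA read-out of MCP-1, 24 h post-dose, in primary human skin keratinocytes co-cultured with fibroblasts. Parallel SRB staining monitors cytotoxicity; changes fitted both directions relative to DMSO.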
# [15] = read-out: Matrix Metallopeptidase 9 (MMP9), MMP9 (gene 4318); experiment: BSK_KF3CT_MMP9: BioMAP Diversity Plus: KF3CT Assay for Matrix Metallopeptidase 9 (MMP9) Biomarker Activity (AID 2283074); details: primary human keratinocytes with fibroblasts; actives raise or lower the signal;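 as to AC50: MMP9 protein level quantified by ELISA in the co-culture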
# How it was run: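 Human keratinocyte/foreskin fibroblast co-culture; compound added; 24 h; MMP-9 by ELISA; bidirectional fit vs DMSO baseline.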
# [16] = read-out: urokinase plasminogen activator (uPA), PLAU (gene 5328); experiment: BSK_KF3CT_uPA: BioMAP Diversity Plus: KF3CT Assay for urokinase plasminogen activator (uPA) Biomarker Activity (AID 2283075); details: primary human keratinocytes with fibroblasts; actives raise or lower the signal
# How it was run: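 ELISA readout of uPA, analyzed for signal gain or loss relative to DMSO, from a human primary keratinocyte–foreskin fibroblast co-culture measured 24 h after chemical treatment.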
# [17] = read-out: CD40, CD40 (gene 958); experiment: BSK_LPS_CD40: BioMAP Diversity Plus: LPS Assay for CD40 Biomarker Activity (AID 2283076); details: primary human HUVEC with PBMC; actives raise or lower the signal
# How it was run: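 In the LPS system of human endothelial cells with peripheral blood mononuclear cells, CD40 levels were read by ELISA 24 h post-treatment. Signal changes in either direction were fitted against the DMSO baseline, with parallel SRB protein staining.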
# [18] = read-out: E-selectin (Homo sapiens) (UniProt P16581); experiment: BSK_LPS_Eselectin: BioMAP Diversity Plus: LPS Assay for Eselectin Biomarker Activity (AID 2283077); details: primary human HUVEC with PBMC; actives raise or lower the signal
# How it was run: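 E-selectin ELISA on LPS-stimulated endothelial cell/PBMC co-cultures, read 24 h post-treatment; gains and losses fitted against DMSO. Parallel SRB staining (0.1% SRB after 10% TCA fixation, 560 nm) flags overt cytotoxicity.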
# [19] = read-out: Interleukin-8 (IL8), CXCL8 (gene 3576); experiment: BSK_LPS_IL8: BioMAP Diversity Plus: LPS Assay for Interleukin-8 (IL8) Biomarker Activity (AID 2283078); details: primary human HUVEC with PBMC; actives raise or lower the signal
# How it was run: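 ELISA read-out of IL-8 after 24 h chemical treatment of LPS-activated endothelial/PBMC human primary co-cultures. Changes either up or down relative to DMSO; overt cytotoxicity checked by sulforhodamine B staining in parallel wells.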
# [20] = BSK_LPS_SRB: Viability Assessment in the BioMAP Diversity Plus: LPS Assay (AID 2283079); details: primary human HUVEC with PBMC;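 also: total protein by sulforhodamine B absorbance as a cytotoxicity measure; measured one day after compound addition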
# How it was run: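 SRB viability endpoint: cells fixed with 10% TCA, stained with 0.1% SRB, read at 560 nm, 24 h post-dose. HUVEC/PBMC co-culture; signal change in either direction scored relative to DMSO.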
# Sequence of E-selectin (Homo sapiens) (P16581 whole entry, looked up): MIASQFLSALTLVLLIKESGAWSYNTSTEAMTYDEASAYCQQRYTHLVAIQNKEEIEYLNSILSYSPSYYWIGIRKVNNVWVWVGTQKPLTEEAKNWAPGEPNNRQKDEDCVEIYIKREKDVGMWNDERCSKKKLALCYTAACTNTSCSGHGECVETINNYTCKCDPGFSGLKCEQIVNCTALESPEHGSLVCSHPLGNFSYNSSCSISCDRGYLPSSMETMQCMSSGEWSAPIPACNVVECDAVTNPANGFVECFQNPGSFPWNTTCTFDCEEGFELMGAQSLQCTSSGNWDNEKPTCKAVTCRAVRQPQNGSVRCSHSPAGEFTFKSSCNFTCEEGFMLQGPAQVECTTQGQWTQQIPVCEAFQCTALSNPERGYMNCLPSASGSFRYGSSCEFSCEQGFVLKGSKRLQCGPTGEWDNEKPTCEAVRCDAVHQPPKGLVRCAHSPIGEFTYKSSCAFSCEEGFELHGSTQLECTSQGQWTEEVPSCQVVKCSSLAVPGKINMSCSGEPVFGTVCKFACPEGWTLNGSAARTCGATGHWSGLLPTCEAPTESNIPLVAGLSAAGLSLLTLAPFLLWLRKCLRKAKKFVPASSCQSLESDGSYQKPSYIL
smiles,measurement,setting,value
CCOP(=S)(OCC)Oc1nc(Cl)n(C(C)C)n1,outcome,[1],inactive
same,outcome,[2],inactive
same,outcome,[3],inactive
same,outcome,[4],inactive
same,outcome,[5],inactive
same,outcome,[6],inactive
same,outcome,[7],inactive
same,outcome,[8],inactive
same,outcome,[9],inactive
same,outcome,[10],inactive
same,outcome,[11],inactive
same,outcome,[12],inactive
same,outcome,[13],inactive
same,outcome,[14],inactive
same,outcome,[15],inactive
same,outcome,[16],inactive
same,outcome,[17],inactive
same,outcome,[18],inactive
same,outcome,[19],inactive
same,outcome,[20],inactive
COP(=S)(OC)SCn1nnc2ccccc2c1=O,outcome,[1],inactive
same,outcome,[2],inactive
same,outcome,[3],inactive
same,outcome,[4],inactive
same,outcome,[5],inactive
same,outcome,[6],inactive
same,outcome,[7],inactive
same,outcome,[8],inactive
same,outcome,[9],inactive
same,outcome,[10],inactive
same,outcome,[11],inactive
same,outcome,[12],inactive
same,outcome,[13],inactive
same,outcome,[14],inactive
same,outcome,[15],inactive
same,outcome,[16],inactive
same,outcome,[17],inactive
same,outcome,[18],inactive
same,outcome,[19],inactive
same,outcome,[20],inactive
CCOc1cc(C(C)(C)C)ccc1C1COC(c2c(F)cccc2F)=N1 (stereo not given),AC50,[1],14.5 µM (active)
same,AC50,[2],19.7 µM (active)
same,AC50,[3],13.8 µM (active)
same,AC50,[4],29.4 µM (active)
same,AC50,[5],14.3 µM (active)
same,AC50,[6],15.3 µM (active)
same,AC50,[7],12.3 µM (active)
same,AC50,[8],31.3 µM (active)
same,AC50,[9],17.3 µM (active)
same,AC50,[10],8.44 µM (active)
same,AC50,[11],11.2 µM (active)
same,AC50,[12],15.1 µM (active)
same,AC50,[13],33 µM (active)
same,AC50,[14],20 µM (active)
same,AC50,[15],14.8 µM (active)
same,AC50,[16],27.1 µM (active)
same,AC50,[17],29.2 µM (active)
same,AC50,[18],33.2 µM (active)
same,AC50,[19],26 µM (active)
same,AC50,[20],26.2 µM (active)
